{"source": "PubChem BioAssay AID720690", "about": "(Broad Institute, 2013)", "note": "Results with a measured potency or affinity are listed apart. Active and inactive are the calls of the source.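 Rule for the calls: active = every repeat run showing a signal drop whose fitted half-maximal concentration is at most twice the top tested concentration; inconclusive = repeat runs disagree, or flat partial drop, or poor fit; inactive = the rest.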"}
{"assay": "general mammalian cell viability loss – activator set, cherry-pick, cytotoxicity control for miR-122 modulator project, dose response (AID 720690)", "settings": "HEK293T viability, CellTiter-Glo luminescence, 48 h; series mostly up to 26 µM"}
{"smiles": "COCC(=O)N1C[C@H]2[C@@H](c3ccccc31)[C@H](CO)N2C(=O)Nc1ccccc1Cl", "outcome": "inactive"}
{"smiles": "CN(C[C@@H]1[C@@H](c2ccccc2)[C@H](CO)N1C(=O)C1CCC1)C(=O)c1ccccn1", "outcome": "inactive"}
{"smiles": "C=CCNC(=S)NNC(=O)Cn1c(-c2ccccc2)cc(=O)n2ncnc12", "outcome": "inactive"}
{"smiles": "Cc1nc(C)c(C(=O)Nc2ccc(Oc3ccccc3)cc2)o1", "outcome": "inactive"}
{"smiles": "CCC(=O)N1[C@H](CN(C(C)C)S(C)(=O)=O)[C@H](c2ccccc2)[C@@H]1CO", "outcome": "inactive"}
{"smiles": "C/C=C/c1ccc([C@@H]2[C@@H](CO)N(C(C)=O)[C@H]2CN(C(=O)COC)C(C)C)cc1", "outcome": "inactive"}
{"smiles": "COCC(=O)N(C[C@@H]1N[C@H](CO)[C@H]1c1ccc(C2=CCCC2)cc1)C(C)C", "outcome": "inactive"}
{"smiles": "CCNC(=O)CCC(=O)Nc1cc(Cl)ccc1C", "outcome": "inactive"}
{"smiles": "CN(C)CCCNC(=O)C[C@@H]1CC[C@H]2[C@H](COc3ccc(NC(=O)c4cccc(F)c4)cc3C(=O)N2C)O1", "outcome": "inactive"}
{"smiles": "CCC(=O)N1[C@H](CO)[C@H](c2ccccc2)[C@H]1CN(C(C)C)S(C)(=O)=O", "outcome": "inactive"}
{"smiles": "CN1C(=O)c2cc(NC(=O)c3ccc4c(c3)OCO4)ccc2OC[C@@H]2O[C@@H](CC(=O)O)CC[C@@H]21", "outcome": "inactive"}
{"smiles": "CCN(C[C@H]1N[C@H](CO)[C@H]1c1ccc(C2=CCCC2)cc1)C(=O)c1cccnc1", "outcome": "inactive"}
{"smiles": "O=C(Nc1ccccc1N1CCN(C(=O)c2ccc(Cl)cc2)CC1)c1cccnc1", "outcome": "inactive"}
{"smiles": "CCCNC(=O)C[C@H]1CC[C@@H]2[C@@H](COc3ccc(NC(=O)c4ccc5c(c4)OCO5)cc3C(=O)N2C)O1", "outcome": "inactive"}
